Only a selection was taken, and hits are over-represented in it overall.
RmlCD inh mix: mixture blocks RmlC and RmlD coupled enzyme activity | RmlC/RmlD coupled enzyme inhibition, 384-well mixture HTS | inhibition, % at 5.5 µM | 110,000 compounds, 0.39% hits; in the data active = inhibition above about 30%, passing the limit was not always enough; inconclusive = no clear call, values can overlap the other calls
RT RNaseH block: blocks HIV-1 RNase H cleavage of RNA/DNA duplex | AID 565 | RT-RNase H RNA/DNA duplex cleavage, fluorescence | P04585 | 65,000 compounds, 1.9% hits | inhibition, % at 10 µM; in the data active = inhibition above about 50%
RmlCD artifact: counter-screen for RmlC/RmlD inhibitors: fluorescence artifact; 360 compounds, 96% hits; AID 1696; calls only; shares compounds with RmlCD inh mix; RmlC/RmlD assay fluorescence artifact counter-screen; call rule not given here;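 note: compound alone with no enzyme and no substrates present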
The depositor's hits bear a star; i = inactive; ? = inconclusive; . = no result given; + = active, no number.

SMILES	RmlCD inh mix	RT RNaseH block	RmlCD artifact
Cc1cc(NCCCn2ccnc2)n2c(nc3ccccc32)c1C#N	85*	-12	+
Cc1cccn2c(=O)c3cc(C(=O)NCc4ccccc4)c(=N)n(CCCN4CCOCC4)c3nc12	.	-29	.
COC(=O)c1oc2ccccc2c1N	-6	.	.
O=C(CN1C(=O)C2CC=CCC2C1=O)Nc1nnc(SCc2ccc(Cl)cc2)s1 (stereo not drawn)	7	.	.
CC(C)OC(=O)CSc1n[nH]c(-c2cccnc2)n1	-2	-9	.
COc1cc(NC(=O)c2cc3nc(-c4ccccc4)cc(-c4ccccc4)n3n2)cc(OC)c1OC	-15	.	.
O=C(Nc1ccncc1)C1c2ccccc2Oc2ccccc21	5	-4	.
COCC(=O)Nc1ccc(-c2cn3cccnc3n2)cc1	96*	-14	+
CCCCCCn1c(SCC(C)C)nc2c1c(=O)[nH]c(=O)n2C	142	8	.
CCOCC(=O)Nc1cc(-c2cn3cccnc3n2)ccc1C	107*	-15	+
Oc1ccc(C=Nc2cccc3ncccc23)c(O)c1	-13	1	.
Cc1cc(=O)oc2cc(Oc3ncccn3)ccc12	-10	-3	.
O=C(CSc1nc2ccccc2[nH]1)Nc1ccccc1F	11	.	.
CCOC(=O)c1c(N)n(Cc2ccco2)c2nc3ccccc3nc12	72	-4	.
c1ccc(-c2nc3c4ccccc4nc(N4CCN(c5ccccn5)CC4)n3n2)cc1	.	15	.
Cn1c(SCc2cccc(F)c2)nnc1-c1ccccn1	-2	-17	.
O=C1c2ccccc2C(=O)N1Cc1nc2ccccc2c(=O)n1CCCn1ccnc1	-15	-10	.
CCOCCCn1c(=N)c(C(N)=S)cc2c(=O)n3cccc(C)c3nc21	0	10	.
CCCCOc1ncnc2c1[nH]c1ccc(F)cc12	-10	-6	.
CCOc1ccccc1Oc1c(C)oc2cc(OC(=O)c3ccco3)ccc2c1=O	23	.	.
CCn1c(C)nc2cc(C(=O)N/N=C(\C)c3ccc(OC)cc3O)ccc21	.	.	+
CN(C)c1c2ccccc2nc2c(F)c(F)c(F)c(F)c12	.	.	+
O=S(=O)(c1cccc(-c2cn3cccnc3n2)c1)N1CCOCC1	67*	22	+
CCOC(=O)C1=C(C)NC(=O)NC1c1ccc(OC(=O)c2ccco2)cc1 (stereo not drawn)	-10	.	.
CN(C(=O)c1ccncc1)c1nnc(-c2ccncc2)s1	103*	-30	+
SMILES	RmlCD inh mix	RT RNaseH block	RmlCD artifact
COc1ccc(S(=O)(=O)/N=C2/NC(=O)/C(=C\c3cc(OC)c(OC)cc3[N+](=O)[O-])S2)cc1	-11	.	.
Cc1cc(=O)[nH]c2ccc(Cl)cc12	5	.	.
N=c1c(C(=O)NC2CCCC2)cc2c(=O)n3ccccc3nc2n1C1CCCC1	85*	-11	+
CCN1CCN(C(=O)c2ccc3c(=O)n(CCC4=CCCCC4)c(=O)[nH]c3c2)CC1	-3	-26	.
Cc1cc(C)c2c(n1)nn1c(NCCCN(C)C)cc(C)nc21	86*	-7	+
Oc1ccc(C(c2nnnn2C2CCCC2)N2CCc3ccccc3C2)cc1 (stereo not drawn)	-5	11	.
C=C(C)COc1ccc(-c2[nH]ncc2-c2ccc(OC)c(OC)c2)c(O)c1	4	5	.
CCOc1cc(/C=C2/C(=N)N3C=CSC3=NC2=O)ccc1OCCCOc1ccccc1C	40*	.	+
COC(=O)Cc1c(C)c2ccc(O)c(CN3CCCC(C)C3)c2oc1=O (stereo not drawn)	96*	.	+
O=C(CNC(=O)c1ccco1)OCN1C(=O)c2ccccc2C1=O	-11	-9	.
O=C(c1ccco1)N1CCN(C(=O)c2cc3c(s2)-c2ccccc2OC3)CC1	46*	29	+
Nc1nc(N)c2nc(-c3ccccc3)c(N)nc2n1	119*	1	+
CCOC(=O)c1sc2nc(N3CCOCC3)c3c(c2c1N)CC(C)(C)N(C)C3	23	.	.
CCCCSc1nc2c(cc1C#N)CCC2	-10	-33	.
Cc1nc2c(sc3nc4c(cc32)COC(C)(C)C4)c(=O)o1	42*	.	+
O=C(Nc1sc2c(c1C(=O)NC1CC1)CCCCCC2)c1ccco1	+	29	+
COCCCn1c2nc3ccccc3nc2c2c(=O)n(Cc3ccc(Cl)cc3)cnc21	21	18	.
CC(=O)c1c(C)[nH]c(C(=O)CSc2nnc(-c3ccccc3)o2)c1C	-7	.	.
Cc1ccc(CN2CC(C(=O)Nc3ccc4c(C)cc(=O)oc4c3)CC2=O)cc1 (stereo not drawn)	30	1	+
Cc1ccc(C2/C(=C(/O)c3ccc(Cl)cc3)C(=O)C(=O)N2CC2CCCO2)o1 (stereo not drawn)	12	8	.
Cc1cc2oc3cc(NCCC4CCCN4C)ccc3c(=O)c2cc1C (stereo not drawn)	68*	.	+
COc1ccccc1N1C(=O)CC(Sc2ncccc2C(=O)O)C1=O (stereo not drawn)	3	14	.
Cc1oc2c(C)c3oc(=O)c4c(c3cc2c1C)CCC4	-8	-6	.
Cc1nn(-c2ccc(F)cc2)c2sc(C(=O)OC3CCOC3=O)cc12 (stereo not drawn)	47*	-29	+
CCOc1ccc(-c2nc(C#N)c(N3CCOCC3)o2)cc1	11	-25	.
SMILES	RmlCD inh mix	RT RNaseH block	RmlCD artifact
Cc1noc(C)c1COC(=O)CCc1ccc(S(=O)(=O)N2CCCCC2)cc1	-16	-12	.
CCC1CCCCN1S(=O)(=O)c1ccc(C(=O)Nc2nnc(-c3cccs3)o2)cc1 (stereo not drawn)	.	32	.
O=C(Nc1cccc2ccccc12)N1CCN(Cc2ccccc2)CC1	-2	-10	.
CCCCc1cc(=O)oc2c(CN(C)C)c(O)ccc12	72*	-10	+
CCOC(=O)C1CCN(C(=O)CCc2nc3ccccc3[nH]2)CC1	-85	-1	.
CC(=O)Oc1cc2oc(=O)c3c(c2cc1Cl)CCC3	.	-12	+
CC[C@@H](NS(=O)(=O)c1ccc(C)cc1)C(=O)Oc1ccc2c3c(c(=O)oc2c1)CCC3	.	.	+
Cc1c(CCC(=O)O)c(=O)oc2cc(O)ccc12	128*	-6	+
COC(=O)Cc1c(C)c2c(OCc3nn[nH]n3)cc(C)cc2oc1=O	38*	-3	+
N#CC1(Cc2ccccc2)c2ccccc2C=CN1C(=O)c1ccccc1 (stereo not drawn)	-6	.	.
COC(=O)CSc1nc2c(c(-c3ccco3)c1C#N)CCCC2	3	46	.
COc1ccc(C#Cc2c(-c3ccc(OC)cc3)oc3ccc(-c4ccc(OC)cc4)cc23)cc1	+	.	+
COc1ccc(CN(Cc2cc3cc4c(cc3[nH]c2=O)OCO4)C(=O)NC2CCCCC2)cc1	3	0	.
O=C1c2sc3nc4c(c(=O)n3c2C(=O)N1c1ccccc1)CCC4	-11	12	.
CCOC(=O)C1CCN(Cc2cnc(NC(=O)OC)s2)CC1	-11	-23	.
COc1ccc(C(=O)N/N=C/c2ccc3cccc(OCc4ccccc4)c3n2)cc1	-69	.	i
CCN1CCN(CCCNC(=O)c2cc3cc4ccc(OC)cc4nc3o2)CC1	.	-34	.
C=CCOC(=O)C1=C(C)OC(N)=C(C#N)C1c1ccccc1F (stereo not drawn)	-19	4	.
CCOC(=O)CCc1c(C)nc(SCCN2CCCC2)c(C#N)c1C	-11	4	.

Screening results (PubChem BioAssay)
